These results are taken from PubChem BioAssay (NCI).

Where “and” joins values, the source holds several entries; their conditions need not be identical. Equal values may be shown once. Compounds without any hit were thinned out: in the full panel of roughly 79,000, 15% have a hit. Some structures have more than one record in an assay (separate samples or runs), and their calls can disagree. Calls of active or inactive are those of the source. Rule as the data show it: active = growth inhibition above about 70%; inactive = the rest.

Experiment [1] can be described thus: NCI Yeast Anticancer Drug Screen. Data for the rad50 strain (AID 155).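 Also: 0% = growth of vehicle-only cultures of the same strain.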 Particulars: S. cerevisiae rad50 strain growth inhibition, stronger effect = higher value. The gist of the method: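 A DNA repair-deficient yeast mutant serves as the test organism; compound-induced growth inhibition is calculated against vehicle-treated cells.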
Experiment [2] in a line: NCI Yeast Anticancer Drug Screen. Data for the mec2-1 strain (AID 157). Particulars: S. cerevisiae mec2-1 strain, stronger effect = higher value. In short, it runs like this: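 Mutant yeast (mec2-1) grown with compound; growth inhibition relative to vehicle control reported.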
A short description of experiment [3]: NCI Yeast Anticancer Drug Screen. Data for the sgs1 mgt1 strain (AID 161).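 Also: 0% = growth of cultures given vehicle only.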 Particulars: S. cerevisiae sgs1 mgt1 strain, stronger effect = higher value. In short, it runs like this:
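Yeast cells carrying a defined DNA-repair defect were exposed to test compounds. Growth inhibition was measured relative to vehicle-treated controls.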

A short description of experiment [4]: NCI Yeast Anticancer Drug Screen. Data for the cln2 rad14 strain (AID 165).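 Also: 0% = growth equal to vehicle treated cultures.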 The settings on record: S. cerevisiae cln2 rad14 strain, stronger effect = higher value. In short, it runs like this: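 Readout is yeast growth inhibition versus vehicle-treated controls, using a strain with cln2 and rad14 alterations exposed to compound.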
Experiment [5] is described as follows: NCI Yeast Anticancer Drug Screen. Data for the bub3 strain (AID 167). The settings on record: S. cerevisiae bub3 mutant strain, stronger effect = higher value. In short, it runs like this: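 Inhibition values come from growth of compound-treated mutant yeast normalised to vehicle-treated controls.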
Experiment [6] can be described thus: NCI Yeast Anticancer Drug Screen. Data for the mlh1 rad18 strain (AID 175). The settings on record: S. cerevisiae mlh1 rad18 strain growth inhibition, stronger effect = higher value. The gist of the method: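 Genetically defined yeast (DNA repair-deficient) exposed to compounds; growth inhibition determined relative to vehicle.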
The mark [7] stands for this setting: at 5.0 µM (retest, dose inferred, filed as 0.5).
The mark [8] stands for this setting: at 50.0 µM (retest, dose inferred, filed as 5.0).

Regarding `COc1ccc(OC)c(C=O)c1`, the growth inhibition was 1% (inactive) in experiment [1] (setting [7]); 5% (inactive) in experiment [1] (setting [8]); 24.9% (inactive) in experiment [1] (at 50.0 µM); 0% (inactive) in experiment [2] (setting [7]); 7% (inactive) in experiment [2] (setting [8]); -12.2% (inactive) in experiment [2] (at 50.0 µM). In addition, the growth inhibition in experiment [3] (setting [7]) is -2% (inactive); in experiment [3] (setting [8]), 12% (inactive); in experiment [3] (at 50.0 µM), -11.7% (inactive); in experiment [4] (setting [7]) it was 2% (inactive); in experiment [4] (setting [8]), 4% (inactive); in experiment [4] (at 50.0 µM), -38.2% (inactive). For the same compound, the growth inhibition in experiment [5] (setting [7]) is 2% (inactive); in experiment [5] (setting [8]) it was 7% (inactive); in experiment [5] (at 50.0 µM), -35% (inactive); in experiment [6] (setting [7]), -1% (inactive); in experiment [6] (setting [8]), 14% (inactive); in experiment [6] (at 50.0 µM) it was -8% (inactive).

`O=[N+]([O-])c1ccc([Se]CCBr)c([N+](=O)[O-])c1`: the growth inhibition is 5% (inactive) in experiment [1] (setting [7]); 36% (inactive) in experiment [1] (setting [8]); 38.4% (inactive) in experiment [1] (at 50.0 µM); 1% (inactive) in experiment [2] (setting [7]); 23% (inactive) in experiment [2] (setting [8]); 41% (inactive) in experiment [2] (at 50.0 µM). The growth inhibition is 5% (inactive) in experiment [3] (setting [7]); 95% (active) in experiment [3] (setting [8]); 18.2% (inactive) in experiment [3] (at 50.0 µM); 2% (inactive) in experiment [4] (setting [7]); 88% (active) in experiment [4] (setting [8]); 15.8% (inactive) in experiment [4] (at 50.0 µM). Further, the growth inhibition is -2% (inactive) in experiment [5] (setting [7]); 90% (active) in experiment [5] (setting [8]); 30.2% (inactive) in experiment [5] (at 50.0 µM); 10% (inactive) in experiment [6] (setting [7]); 96% (active) in experiment [6] (setting [8]); 19.8% (inactive) in experiment [6] (at 50.0 µM).

As to `COc1c(O)c2c(c3cc(C(=O)N4CCc5c4c(O)c(OC)c4[nH]c(C(=O)N6CC7CC78C6=CC(=O)c6[nH]cc(C)c68)cc54)[nH]c13)CCN2C(N)=O` (centres undefined), the growth inhibition in experiment [1] (setting [7]) was 97% (active); in experiment [1] (setting [8]), 97% (active); in experiment [1] (at 50.0 µM), 89.8% (active); in experiment [2] (setting [7]), 98% (active); in experiment [2] (setting [8]) it was 98% (active); in experiment [2] (at 50.0 µM), 93% (active). In addition, the growth inhibition in experiment [3] (setting [7]) was 96% (active); in experiment [3] (setting [8]) it was 96% (active); in experiment [3] (at 50.0 µM), 90.5% (active); in experiment [4] (setting [7]), 95% (active); in experiment [4] (setting [8]), 95% (active); in experiment [4] (at 50.0 µM) it was 89% (active). The growth inhibition in experiment [5] (setting [7]) was 94% (active); in experiment [5] (setting [8]) it was 96% (active); in experiment [5] (at 50.0 µM), 91% (active); in experiment [6] (setting [7]), 98% (active); in experiment [6] (setting [8]), 97% (active); in experiment [6] (at 50.0 µM), 89.5% (active).

Take `FC(F)(F)c1nc2ccc(SSc3ccc4nc(C(F)(F)F)[nH]c4c3)cc2[nH]1`: the growth inhibition in experiment [1] (setting [7]) was -8% (inactive); in experiment [1] (setting [8]), 17% (inactive); in experiment [1] (at 50.0 µM), 96% (active); in experiment [2] (setting [7]), 13% (inactive); in experiment [2] (setting [8]), 20% (inactive); in experiment [2] (at 50.0 µM), 93.8% (active). Besides, the growth inhibition in experiment [3] (setting [7]) is -3% (inactive); in experiment [3] (setting [8]) it was 12% (inactive); in experiment [3] (at 50.0 µM), 96.6% (active); in experiment [4] (setting [7]), 8% (inactive); in experiment [4] (setting [8]) it was -32% (inactive); in experiment [4] (at 50.0 µM), 92.3% (active). Besides, the growth inhibition in experiment [5] (setting [7]) was 1% (inactive); in experiment [5] (setting [8]) it was 14% (inactive); in experiment [5] (at 50.0 µM) it was 95.5% (active); in experiment [6] (setting [7]) it was 2% (inactive); in experiment [6] (setting [8]), -6% (inactive); in experiment [6] (at 50.0 µM), 97.2% (active).

With `CCOP(=O)(O)C(Nc1ccc(N=Nc2ccccc2)cc1)c1cccc(C(Nc2ccc(N=Nc3ccccc3)cc2)P(=O)(O)OCC)c1` (centres undefined), the growth inhibition was 10% (inactive) in experiment [1] (setting [7]); 29% (inactive) in experiment [1] (setting [8]); 49.4% (inactive) in experiment [1] (at 50.0 µM); 0% (inactive) in experiment [2] (setting [7]); 46% (inactive) in experiment [2] (setting [8]); 47.6% (inactive) in experiment [2] (at 50.0 µM). Further, the growth inhibition in experiment [3] (setting [7]) was 5% (inactive); in experiment [3] (setting [8]), 8% (inactive); in experiment [3] (at 50.0 µM), 46.3% (inactive); in experiment [4] (setting [7]) it was 6% (inactive); in experiment [4] (setting [8]) it was 27% (inactive); in experiment [4] (at 50.0 µM) it was 44% (inactive). The growth inhibition was 4% (inactive) in experiment [5] (setting [7]); 35% (inactive) in experiment [5] (setting [8]); 42.5% (inactive) in experiment [5] (at 50.0 µM); 7% (inactive) in experiment [6] (setting [7]); 42% (inactive) in experiment [6] (setting [8]); 47.9% (inactive) in experiment [6] (at 50.0 µM).

As to `CC(Cc1ccccc1)[N+](=O)[O-]` (centres undefined), the growth inhibition in experiment [1] (setting [7]) is 8% (inactive); in experiment [1] (setting [8]) it was 70% (active); in experiment [1] (at 50.0 µM), 79% (active); in experiment [2] (setting [7]), 0% (inactive); in experiment [2] (setting [8]), 6% (inactive); in experiment [2] (at 50.0 µM) it was -12.9% (inactive). Besides, the growth inhibition in experiment [3] (setting [7]) is 2% (inactive); in experiment [3] (setting [8]), 7% (inactive); in experiment [3] (at 50.0 µM), -8.2% (inactive); in experiment [4] (setting [7]), 3% (inactive); in experiment [4] (setting [8]), -3% (inactive); in experiment [4] (at 50.0 µM) it was -19.6% (inactive). Moreover, the growth inhibition in experiment [5] (setting [7]) was 7% (inactive); in experiment [5] (setting [8]), 27% (inactive); in experiment [5] (at 50.0 µM), -6.9% (inactive); in experiment [6] (setting [7]), -1% (inactive); in experiment [6] (setting [8]) it was 10% (inactive); in experiment [6] (at 50.0 µM) it was 12.1% (inactive).

Regarding `Oc1cc(Cl)c(Cl)cc1Cl`, the growth inhibition in experiment [1] (setting [7]) is 30% (inactive); in experiment [1] (setting [8]), 98% (active); in experiment [1] (at 50.0 µM) it was 98.5% (active) and 53% (inactive); in experiment [2] (setting [7]), 12% (inactive); in experiment [2] (setting [8]), 99% (active); in experiment [2] (at 50.0 µM), 98.8% (active) and 98.6% (active). Moreover, the growth inhibition in experiment [3] (setting [7]) was 17% (inactive); in experiment [3] (setting [8]), 99% (active); in experiment [3] (at 50.0 µM), 99.1% (active) and -3.1% (inactive); in experiment [4] (setting [7]) it was 0% (inactive); in experiment [4] (setting [8]), 99% (active); in experiment [4] (at 50.0 µM), 97.5% (active) and 96.4% (active). The growth inhibition was -2% (inactive) in experiment [5] (setting [7]); 99% (active) in experiment [5] (setting [8]); 98.1% (active) and 97.2% (active) in experiment [5] (at 50.0 µM); 18% (inactive) in experiment [6] (setting [7]); 100% (active) in experiment [6] (setting [8]); 98.8% (active) and 52.5% (inactive) in experiment [6] (at 50.0 µM).

Consider `CCC1(CC)C(=O)[N-]C(=O)[N-]C1=O.[Au+].[Au+].c1ccc([PH+](c2ccccc2)c2ccccc2)cc1.c1ccc([PH+](c2ccccc2)c2ccccc2)cc1`, for which the growth inhibition in experiment [1] (setting [7]) is 99% (active); in experiment [1] (setting [8]), 94% (active); in experiment [1] (at 50.0 µM), 1.75% (inactive); in experiment [2] (setting [7]), 99% (active); in experiment [2] (setting [8]) it was 97% (active); in experiment [2] (at 50.0 µM), 80.6% (active). In addition, the growth inhibition in experiment [3] (setting [7]) is 99% (active); in experiment [3] (setting [8]), 96% (active); in experiment [3] (at 50.0 µM) it was -4.5% (inactive); in experiment [4] (setting [7]) it was 95% (active); in experiment [4] (setting [8]), 96% (active); in experiment [4] (at 50.0 µM), 35.1% (inactive). The growth inhibition in experiment [5] (setting [7]) is 99% (active); in experiment [5] (setting [8]), 90% (active); in experiment [5] (at 50.0 µM) it was 2.2% (inactive); in experiment [6] (setting [7]), 98% (active); in experiment [6] (setting [8]), 96% (active); in experiment [6] (at 50.0 µM), 4.65% (inactive).
